The record followed here is PubChem BioAssay AID624405 (Broad Institute, 2012).

Each structure is given as a SMILES string. About 250 (13%) of roughly 1,900 compounds were called active. Inconclusive results (about 4%) are left out.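 How the source made its calls: active means fitted curve reaches 40% rescue activity at or below the top valid dose, in every test run; inconclusive means test runs disagree, some active and some inactive; inactive means every run misses the threshold or moves the wrong way.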 Only a sample is shown. A call without a number means that no potency is given here. Potency and affinity values are given separately.

This assay in a line: suppressors of statin myotoxicity in myotubes, dose response, cell-based, C2C12 myotubes, ATP luminescence, cherry pick (AID 624405).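 Further: myotubes are challenged with simvastatin at 10 µM to lower ATP.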 To be noted: C2C12 myotubes + simvastatin, 48 h, scaled: DMSO wells 0, geranylgeraniol wells 100; series mostly up to 19.5 µM.
Take `CCn1c(CSc2nc(C)cc(C)n2)nnc1SCC(=O)Nc1nc(-c2ccccc2)cs1`: the result was inactive. To `COc1ccc(S(=O)(=O)Nc2cccc3c2O[C@H](CN(C)S(=O)(=O)c2ccc(Cl)cc2)[C@H](C)CN([C@@H](C)CO)C3=O)cc1` belongs “inactive”. To `CCOc1ccccc1C(=O)n1nc(C)cc1C` belongs “inactive”. To `CCCCOC(=O)Cn1c(=O)c2c(nc3n2CCCCN3c2ccc(C)cc2)n(C)c1=O` belongs “inactive”; to `CCOC(=O)Cn1c(=O)c2c(nc3n2CCN3Cc2ccccc2)n(C)c1=O`, “inactive”; to `O=C1c2ccccc2C(=O)N1CCC1=CCCCC1`, “inactive”. `C[C@@H]1CN([C@H](C)CO)C(=O)c2cccc(NS(=O)(=O)c3cccs3)c2O[C@@H]1CN(C)S(=O)(=O)c1cccs1`: the outcome was inactive. To `Fc1ccccc1OCCCN1CCOCC1` belongs “inactive”; to `C[C@H]1CN([C@@H](C)CO)C(=O)c2cc(/C=C/c3ccccc3)cnc2O[C@@H]1CN(C)C(=O)Nc1ccccc1F`, “inactive”. Under `C=CCSc1nc(C)c2cc(C)cc(C)c2n1` stands “inactive”; under `O=S(=O)(NCc1csc(-c2cccs2)n1)c1cccc(C(F)(F)F)c1`, “inactive”; under `CC(C)(CSc1ncccn1)NS(=O)(=O)c1ccccc1`, “inactive”. For the compound `COc1ccc(NC(=O)N(C)C[C@H]2OCCCC[C@H](C)Oc3ccc(NS(=O)(=O)c4c(C)noc4C)cc3C(=O)N([C@@H](C)CO)C[C@H]2C)cc1`, the result was inactive. Under `Cc1cc(C)n(C(=O)c2ccc(S(=O)(=O)NCC3CCCO3)cc2)n1` (configuration not stated) stands “inactive”; under `C[C@@H]1CN([C@@H](C)CO)C(=O)c2cccc(NC(=O)C3CCCCC3)c2O[C@H]1CN(C)S(=O)(=O)c1ccc(Cl)cc1`, “inactive”. As for `C[C@@H]1CCCCO[C@@H](CN(C)Cc2ccc(Cl)c(Cl)c2)[C@H](C)CN([C@@H](C)CO)C(=O)c2cc(NC(=O)Cc3ccccc3)ccc2O1`, the outcome was inactive.

For `O=c1cc(CN2CCN(Cc3ccccc3)CC2)c2cc3c(cc2o1)CCC3`, the result was inactive. Under `Cc1sc2nc3ccc(N4CCCCC4)nn3c(=O)c2c1C` stands “inactive”; under `Cc1cccn2c(=O)c3cc(C(=O)NCCC4=CCCCC4)n(C)c3nc12`, “inactive”. With `CN(C)C(CNC(=O)NC1CCCCC1)c1cccnc1` (configuration not stated), the outcome was inactive. Under `C[C@@H]1CN([C@@H](C)CO)C(=O)c2cc(NC(=O)Nc3ccc(F)cc3)ccc2O[C@@H](C)CCCCO[C@H]1CN(C)Cc1ccncc1` stands “inactive”; under `COC(=O)c1cc(OC)c(OC)cc1NC(=O)Nc1cccc(C(C)=O)c1`, “inactive”; under `C[C@H]1CN([C@@H](C)CO)C(=O)Cc2cc(NC(=O)Cc3ccccc3)ccc2O[C@@H]1CN(C)Cc1ccc(Oc2ccccc2)cc1`, “inactive”. To `O=C(COc1cccc(C(F)(F)F)c1)Nc1ccc(S(=O)(=O)N2CCCC2)cc1` belongs “inactive”; to `O=C(OCCOc1ccc(Br)cc1)c1cnccn1`, “inactive”; to `O=C(c1cnccn1)N1CCN(C/C=C/c2ccccc2)CC1`, “inactive”. For the compound `C[C@H]1CN([C@@H](C)CO)C(=O)c2cc(NC(=O)C3CC3)ccc2O[C@@H]1CN(C)CC1CCCCC1`, the result was inactive.

For `C[C@H](CO)N1C[C@H](C)[C@H](CN(C)Cc2ccc(C(F)(F)F)cc2)Oc2c(NC(=O)Nc3cccc4ccccc34)cccc2C1=O`, the result was inactive.

For `C[C@@H]1CN([C@H](C)CO)C(=O)c2cc(NC(=O)Nc3cccc4ccccc34)ccc2O[C@@H](C)CCCCO[C@@H]1CN(C)Cc1ccc2c(c1)OCO2`, the result was inactive. To `COc1ccc(NC(=O)Nc2ccc3c(c2)C(=O)N([C@@H](C)CO)C[C@H](C)[C@@H](CN(C)Cc2ccc(C(F)(F)F)cc2)OCCCC[C@H](C)O3)cc1` belongs “inactive”. Under `C[C@@H]1CN([C@@H](C)CO)C(=O)c2cccc(NC(=O)C3CCOCC3)c2O[C@@H]1CN(C)S(=O)(=O)c1cn(C)cn1` stands “inactive”; under `COC(=O)[C@H]1[C@H](CO)[C@H]2Cn3c(ccc(C4=CCCCC4)c3=O)[C@H]2N1CC1CCCCC1`, “inactive”.
